Measurements as given in PubChem BioAssay AID1490 (National Center for Advancing Translational Sciences (NCATS), 2009).
The whole screen tested about 310,000 compounds, of which about 11,000 (3.5%) were called active. Another 4% or so got no clear call; they are omitted. The entries come from a sample that favours actives as a whole. A number with no mark means an inactive call. The call rests on the fitted dose curve; in most records, active means well fitted inhibition curve with a large enough effect; inconclusive means small, poorly fitted or top-dose-only effect, or another doubt; inactive means no such curve, though single readings can be large or run the other way.

biological target: 4'-phosphopantetheinyl transferase ffp (Bacillus subtilis) (UniProt Q9F4F7); experiment: qHTS Assay for Inhibitors of Bacillus subtilis Sfp phosphopantetheinyl transferase (PPTase); conditions: Biochemical Sfp PPTase activity;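 further: the enzyme is Sfp with the accession as filed and its product quenches rhodamine fluorescence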;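 on largest response in the series, negative = inhibition: 0% = enzyme reaction without inhibitor and -100% = no enzyme wells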
Text: Assay Submitter: Michael Burkart, University of California, San Diego
Screening Center PI: Austin, C.P.
Screening Center: NIH Chemical Genomics Center [NCGC]
The covalent attachment of a phosphopantetheinyl (4'-PP) arm to a variety of synthases and other proteins is a key posttranslational protein modification. The 4'-PP is installed on the proteins post-translationally from coenzyme A (CoA) on a conserved serine residue by action of phosphopantetheinyl transferase (PPTase) enzymes. Phosphopantetheinylation is essential for synthase activity, and removal of the PPTase gene precludes natural product synthesis in microorganisms, or in the case of fatty acid biosynthesis, renders the organism unviable. PPTase enzymes belong to a distinct structural superfamily. Within bacteria, these enzymes are grouped into two classes based upon primary structure, the AcpS-Type and Sfp-Type PPTases.
Sfp-type PPTases, corresponding to an activator of surfactin production in Bacillus subtilis, are responsible for modifying type I polyketide and nonribosomal peptide synthases of prokaryotes. Sfp-type PPTases are responsible for the activation of a variety of pathogen-associated virulence factors. Among these compounds are toxins such as mycolactone from Mycobacterium ulcerans, siderophores such as vibriobactin from Vibrio cholerae or mycobactin from Mycobacterium tuberculosis, as well as the mycolic acids which form the waxy cell wall of Mycobacteria. The biosyntheses of these natural products are considered attractive targets for drug design.
In search of small molecule Sfp-PPTase inhibitors, a fluorescence quenching assay was developed for detection of Bacillus subtilis Sfp-PPTase enzymatic activity in a miniaturized high-throughput format. The consensus ybbr acceptor peptide […] was N-terminally labeled with Black Hole Quencher-2 (BHQ-2) and used in combination with rhodamine-labeled coenzyme A as a co-substrate.
Inhibition of Sfp-PPTase was detected by recording the fluorescence intensity change over a 30-minute reaction period at a 525 nm excitation and 598 nm emission. Reagents were supplied by Michael Burkart and Timothy Foley, University of California at San Diego.
This BioAssay deposition is for validation of the developed Sfp-PPtase assay.
Assay Buffer: 50 mM Hepes-Na pH 7.6, 10 mM MgCl2, 0.01% Nonidet P-40, and 0.01% BSA.
3 uL of Sfp-PPTase enzyme (final concentration 15 nM) and 1 uL of substrate mixture (final concentration for rhodamine-CoA and BHQ-2-YbbR 5 uM and 12.5 uM, respectively) dispensed in columns 1, 2, 5 - 48. Columns 1 and 2 used to generate neutral control (uninhibited reaction)
Three uL of reagents, consisting of buffer (in columns 3 and 4 as negative control) and Sfp-PPTase (in columns 1, 2, 5 - 48) were dispensed into 1,536-well Greiner black solid bottom plate. Compounds (23 nL) were transferred via Kalypsys pintool equipped with 1,536-pin array. The plate was incubated for 15 min at room temperature, followed by the addition of 1 uL substrate to start the reaction. The plate was then centrifuged at 1000 rpm for 15 seconds, and the fluorescence intensity recorded on a ViewLux High-throughput CCD imager (Perkin-Elmer) using standard BODIPY optics (525 nm excitation and 598 nm emission). The plate was then incubated for 30 minutes, and a second read on the ViewLux was performed. The fluorescence intensity difference over the 30-minute period was used to calculate the respective reaction rate for each well.
Potency means the concentration at half of the fitted maximal effect.

| SMILES | largest response in the series, negative = inhibition [%] | Potency |
| --- | --- | --- |
| COc1ccc2c(c1)N(C)/C(=C1/SC(=S)N(NC(C)=O)C1=O)S2 | -12.7 |  |
| Cc1ccc(/C=C/C(=O)Nc2ccc([N+](=O)[O-])c(NC(=O)/C=C/c3ccc(C)o3)c2)o1 |  | 17.8 µM (active) |
| CCOC(=O)N1CCN(C(=O)C(C)NC(=O)c2ccco2)CC1 (configuration not stated) | 26.5 |  |
| CN1CCN(S(=O)(=O)c2ccc(NC(=S)NC(=O)C3CC3)cc2)CC1 | 22.5 |  |
| O=C1C(=O)N(CCCO)C(c2ccccc2)/C1=C(\O)c1ccc(Br)cc1 (configuration not stated) | 6.17 |  |
| Cc1ccc(S(=O)(=O)Nc2nc3ccccc3nc2N2CCc3ccccc3C2)cc1 | 9.29 |  |
| CCC(C(=O)OC)n1cnc2scc(-c3ccc(C)cc3)c2c1=O (configuration not stated) | 6.01 |  |
| COc1ccc(C(=O)NNC(=O)c2cnccn2)cc1[N+](=O)[O-] |  | 44.7 µM (active) |
| COc1ccc(CN2CCC(=O)c3ccccc3S2(=O)=O)cc1 | -5.49 |  |
| Cc1ccc(Cc2cnc(NC(=O)/C(C#N)=C/c3ccc(-c4cccc([N+](=O)[O-])c4)o3)s2)cc1 | 3.34 |  |
| COc1ccc(N2CCN(C(=O)c3ccc(N4CCCCS4(=O)=O)cc3)CC2)cc1 | 1.49 |  |
| O=C(N/N=C/c1ccccn1)C12CC3CC(CC(C3)C1)C2 | -35 |  |
| CC(C)NS(=O)(=O)c1ccc(OCC(=O)NC2CCCCCC2)cc1 | 6.32 |  |
| O=C(Nc1cccc(Cl)c1)OCc1ccccn1 | 3.07 |  |
| COc1ccc(N=Nc2c(-c3ccc(OC)cc3)[nH]oc2=O)cc1 | 24.2 |  |
| CCC(=O)N(Cc1cc2cc(OC)ccc2[nH]c1=O)c1ccccc1C | 6.41 |  |
| Cc1sc(NC(=O)C2C3CCC(O3)C2C(=O)O)c(C(=O)OC(C)C)c1-c1ccc(Cl)cc1 (configuration not stated) |  | 56.2 µM (active) |
| CCOC(CNC(=O)C1CCN(S(=O)(=O)c2ccc3nc4c(c(C(=O)O)c3c2)CC(C)CC4)CC1)OCC (configuration not stated) | 9.57 |  |
| O=C(CSc1ccc2nnc(-c3ccccc3)n2n1)N1CCCc2ccccc21 |  | 8.91 µM (active) |
| Cc1noc(C)c1-c1ccc2ncnc(NCc3ccc4[nH]ccc4c3)c2c1 | -0.183 |  |
| COc1cc(OC)c(OC)cc1CN1CCN(C(=O)c2cccc3ccccc23)CC1 | -29.2 |  |
| CCOc1ccccc1CN1CCN(C2CCC2)CC1CCO (configuration not stated) | 17.6 |  |
| CC(=O)OC(COc1ccc(F)cc1)Cn1cnc2ccccc21 (configuration not stated) | -2.66 |  |
| CCc1nc(NCCO)c(C#N)c2c1CCCC2 | -0.704 |  |
| CC(C)(C)c1ccc(C(CC(=O)O)NS(=O)(=O)Cc2ccccc2)cc1 (configuration not stated) | -0.492 |  |
| CN1CCN(c2ccccc2NC(=O)COc2ccc(C3CCCCC3)cc2)CC1 | -19.2 |  |
| COC(=O)c1cccc(-n2[nH]nnc2=S)c1 |  | 15.8 µM (active) |
